# Assay results taken from PubChem BioAssay (NCATS).
# Values joined by “and” are separate entries in the source; they are usually repeats but may differ in a detail not shown here. Equal entries are not always repeated. Unmarked numbers belong to inactive results. Inconclusive results are not listed. Entries that show only a call come without a potency. Active and inactive are the calls of the source. Unless noted, calls follow the shape of the dose curve; as a rule, active = well fitted curve in the direction sought with a large enough effect; inconclusive = small, poorly fitted or top-dose-only effect, or another doubt; inactive = no such curve, though single readings can be large; an effect the other way counts as inactive or inconclusive.
# Key:
# [1] = qHTS assay for small molecule disruptors of the mitochondrial membrane potential - 1 hr assay (AID 651754; calls by dose curve; also: nearly all actives have a fitted effect of over 35% in size; also: potency is read from the fitted curve at half-maximal effect); conditions: series mostly up to 92.2 µM
# How it was run: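 Mitochondrial potential in living HepG2 cells after 1 hr compound treatment at 37C was read with Mito-MPS dye added for a further 30 min. Red aggregate and green monomer fluorescence were measured; loss of potential leaves dye as cytoplasmic monomers.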
# [2] = qHTS assay for small molecule disruptors of the mitochondrial membrane potential - 5 hr assay (AID 651755; calls by dose curve; also: nearly all actives have a fitted effect of over 40% in size); conditions: JC-1-type ratio dye; series mostly up to 92.2 µM
# How it was run: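 Read-out: ratiometric Mito-MPS fluorescence, green monomer (ex 490/em 535) vs red mitochondrial aggregate (ex 540/em 590). HepG2 cells treated 5 hr at 37C before 30 min dye loading.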
# [3] = biological target: Tumor necrosis factor (Homo sapiens) (UniProt P01375); assay: qHTS assay to identify small molecules that stimulate Tumor Necrosis Factor-alpha (TNF-alpha) secretion (AID 651757; active = well fitted curve in the direction sought with a large enough effect in the signal ratio; the % refers to the signal ratio; also: potency is read from the fitted curve at half-maximal effect); conditions: Human cells, HTRF 665/615 ratio; series mostly up to 92.2 µM
# Tumor necrosis factor (Homo sapiens), sequence (P01375 whole entry, looked up): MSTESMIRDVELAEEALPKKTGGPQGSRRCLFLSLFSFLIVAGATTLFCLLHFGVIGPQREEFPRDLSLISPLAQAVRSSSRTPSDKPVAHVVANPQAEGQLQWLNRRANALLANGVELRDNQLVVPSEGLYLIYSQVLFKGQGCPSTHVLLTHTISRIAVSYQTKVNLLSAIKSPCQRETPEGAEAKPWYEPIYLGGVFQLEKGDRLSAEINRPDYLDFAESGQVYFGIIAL
# How it was run: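 Secreted TNF-alpha quantified by TR-FRET sandwich of two labeled anti-TNF-alpha antibodies, incubated 3 hr at room temperature. Preceded by 17 hr, 37 C compound treatment of THP-1 cells at 3000 cells/well.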
# [4] = qHTS assay to identify small molecules that stimulate interleukin-8 (IL-8) secretion (AID 651758; active = well fitted activation curve with a large enough effect in the signal ratio; the % refers to the signal ratio; also: potency is read from the fitted curve at half-maximal effect); conditions: HTRF ratio (665/615); series mostly up to 92.2 µM
# How it was run: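 Compounds are added to THP-1 cells (2000 per well) and left 16 hrs at 37 C. A labeled anti-IL-8 antibody pair is then added, and IL-8 secretion is measured by time-resolved FRET after 1-3 hrs at room temperature.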
# [5] = qHTS assay for environmental chemicals that activate the Aryl hydrocarbon Receptor (AhR) signaling pathway (AID 651777); conditions: 1A2-DRE human hepatoma cells, luciferase, 24 h; activation: stronger effect = higher value; also: nearly all actives have a fitted effect of over 15% in size; also: potency is read from the fitted curve at half-maximal effect
# How it was run: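 Induction of CYP1A2 transcription through AhR is detected by luciferase in 1A2-DRE hepatoma cells. Compounds or DMSO act for 24 hr at 37 C before a 30 min One-Glo step at room temperature.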
# [6] = qHTS assay for small molecule agonists of the antioxidant response element (ARE) signaling pathway measured by Nrf2-dependant transcriptional activity (AID 720636; active = well fitted curve in the direction sought with a large enough effect in the repeat runs; an effect the other way counts as inactive or inconclusive;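 also: HepG2 cells with an ARE-driven luciferase reporter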); conditions: ARE-luc HepG2, Nrf2 luciferase reporter, 16 h; series mostly up to 92.4 µM
# How it was run: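 We exposed ARE-luc HepG2 cells, seeded in assay medium with 1% dialyzed FBS and allowed 6 hr to adhere, to test compounds overnight (16 hr, 37 C) before measuring luciferase with ONE-Glo.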
# [7] = qHTS assay for small molecule antagonists of the retinoid-related orphan receptor gamma (ROR-gamma) signaling pathway - cell viability counter screen (AID 720652; active = well fitted curve in the direction sought with a large enough effect in the repeat runs; an effect the other way counts as inactive or inconclusive;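 also: compound exposure lasted 16 hr before ATP read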; also: potency is read from the fitted curve at half-maximal effect); conditions: RORgamma reporter cell line viability counter screen; series mostly up to 92.2 µM
# How it was run: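 Cytotoxicity counter screen: intracellular ATP (CellTiter-Glo luminescence) measured in the doxycycline-induced CHO RORE-luciferase reporter line after 16 hr compound exposure at 37 C, 5% CO2.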
# [8] = qHTS assay for small molecule agonists of the antioxidant response element (ARE) signaling pathway measured by Nrf2-dependant transcriptional activity - cell viability counter screen (AID 720653; active = well fitted curve in the direction sought with a large enough effect in the repeat runs; an effect the other way counts as inactive or inconclusive); conditions: ARE-bla HepG2 viability, CellTiter-Glo ATP luminescence, 16 h; stronger effect = lower value
# How it was run: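 ARE-bla HepG2 cells treated with compounds for 16 h at 37C; this counter screen measures viability as intracellular ATP by CellTiter-Glo luminescence after 30 min at room temperature.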
# [9] = qHTS assay for cell viability of HEK293 cells (AID 743288); conditions: ATP luminescence (CellTiter-Glo), 18 h, stronger effect = lower value; also: nearly all actives have a fitted effect of over 50% in size
# How it was run: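 Quantitative high-throughput screen: compounds were pinned onto parental HEK293 cells (2,000 per well) after a minimum 5 h settling at 37 C, incubated 18 h at 37 C, and intracellular ATP measured by luciferase luminescence.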
# [10] = qHTS assay for cell viability of the p53RE-bla HCT-116 cell line (AID 743292); conditions: p53RE-bla HCT-116 viability, ATP luminescence, 16 h; series mostly up to 95 µM; also: nearly all actives have a fitted effect of over 55% in size; also: potency is read from the fitted curve at half-maximal effect
# How it was run: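 In this qHTS counter-screen, metabolically competent p53RE-bla HCT-116 cells were counted via their ATP content. Compounds were applied for 16 h at 37 C and luciferase-coupled luminescence was measured.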
# [11] = qHTS assay for small molecule activators of the human pregnane X receptor (PXR) signaling pathway (AID 720659; call rule not given here); conditions: DPX-2 HepG2 CYP3A4-luciferase, 24 h; series mostly up to 92.3 µM
# [12] = biological target: Peroxisome proliferator-activated receptor alpha (Homo sapiens) (UniProt Q07869); assay: qHTS assay for small molecule agonists of the peroxisome proliferator-activated receptor alpha (PPARalpha) signaling pathway (AID 651778); conditions: PathHunter PPARalpha complementation, chemiluminescence, 6 h; stronger effect = higher value
# Peroxisome proliferator-activated receptor alpha (Homo sapiens), sequence (Q07869 whole entry, looked up, the tested form may be a part): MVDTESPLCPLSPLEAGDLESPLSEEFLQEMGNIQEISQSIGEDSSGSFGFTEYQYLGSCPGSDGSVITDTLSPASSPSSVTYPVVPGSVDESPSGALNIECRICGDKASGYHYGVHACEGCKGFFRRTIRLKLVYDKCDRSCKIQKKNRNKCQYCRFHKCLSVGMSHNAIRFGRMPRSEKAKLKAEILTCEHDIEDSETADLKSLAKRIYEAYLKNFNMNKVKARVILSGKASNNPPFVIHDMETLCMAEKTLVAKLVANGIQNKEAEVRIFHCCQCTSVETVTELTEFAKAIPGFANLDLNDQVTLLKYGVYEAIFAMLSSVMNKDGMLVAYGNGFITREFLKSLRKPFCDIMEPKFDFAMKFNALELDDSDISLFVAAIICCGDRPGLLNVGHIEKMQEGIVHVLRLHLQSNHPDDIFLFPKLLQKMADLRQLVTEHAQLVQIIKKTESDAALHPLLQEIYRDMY
# How it was run: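 Enzyme-fragment complementation assay in which ligand-bound PPARalpha translocates and forms an active enzyme that generates chemiluminescence. Cells were plated overnight, exposed to compound for 6 hr at 37 C, and then given detection reagent for 60 min at room temperature.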
# [13] = biological target: Nuclear receptor subfamily 1 group I member 2 (Rattus norvegicus) (UniProt Q9R1A7); assay: qHTS assay for small molecule activators of the rat pregnane X receptor (rPXR) signaling pathway (AID 651751; call rule not given here); conditions: rPXR reporter cells, luciferase (One-Glo), 24 h
# Nuclear receptor subfamily 1 group I member 2 (Rattus norvegicus), sequence (Q9R1A7 whole entry, looked up): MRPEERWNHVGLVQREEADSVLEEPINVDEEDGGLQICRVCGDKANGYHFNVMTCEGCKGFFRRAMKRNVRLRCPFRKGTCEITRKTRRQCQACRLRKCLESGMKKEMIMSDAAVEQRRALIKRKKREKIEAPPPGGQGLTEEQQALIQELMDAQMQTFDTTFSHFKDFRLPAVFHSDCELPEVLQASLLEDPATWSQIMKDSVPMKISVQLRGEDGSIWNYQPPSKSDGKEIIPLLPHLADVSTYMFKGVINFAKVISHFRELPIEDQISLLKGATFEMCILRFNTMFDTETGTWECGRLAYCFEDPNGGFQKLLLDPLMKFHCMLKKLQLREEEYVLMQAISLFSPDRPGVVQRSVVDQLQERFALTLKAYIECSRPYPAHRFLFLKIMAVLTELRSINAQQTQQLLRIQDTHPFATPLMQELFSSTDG
# [14] = biological target: Nuclear receptor ROR-gamma (Homo sapiens) (UniProt P51449); assay: qHTS assay for small molecule antagonists of the retinoid-related orphan receptor gamma (ROR-gamma) signaling pathway (AID 651802); conditions: ROR-gamma antagonist cell reporter assay; series mostly up to 92.2 µM; also: nearly all actives have a fitted effect of over 60% in size; also: potency is read from the fitted curve at half-maximal effect
# Nuclear receptor ROR-gamma (Homo sapiens), sequence (P51449 whole entry, looked up): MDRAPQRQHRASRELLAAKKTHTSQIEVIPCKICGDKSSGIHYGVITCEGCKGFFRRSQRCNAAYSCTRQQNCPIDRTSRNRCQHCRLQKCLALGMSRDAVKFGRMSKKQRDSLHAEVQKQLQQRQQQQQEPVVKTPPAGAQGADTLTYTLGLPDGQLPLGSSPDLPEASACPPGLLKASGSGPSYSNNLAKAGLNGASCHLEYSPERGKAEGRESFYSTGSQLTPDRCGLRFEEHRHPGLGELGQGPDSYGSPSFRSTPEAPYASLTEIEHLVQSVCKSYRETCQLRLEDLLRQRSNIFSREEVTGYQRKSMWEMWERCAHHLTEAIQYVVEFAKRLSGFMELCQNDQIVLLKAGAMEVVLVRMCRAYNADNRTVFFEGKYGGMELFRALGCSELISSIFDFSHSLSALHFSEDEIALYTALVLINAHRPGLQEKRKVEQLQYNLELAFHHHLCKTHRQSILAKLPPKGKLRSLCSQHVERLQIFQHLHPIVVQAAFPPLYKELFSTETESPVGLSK
# How it was run: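 Luminescence (One-Glo, 30 min RT) measured 16 h after compound addition and doxycycline induction at 37C. Reporter: RORE-luciferase under TET-inducible ROR-gamma in CHO cells.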
Structure (SMILES),Potency [1],Potency [2],Potency [3],Potency [4],activation [5],outcome [6],Potency [7],max response [8],max response [9],Potency [10],outcome [11],max response [12],max response [13],Potency [14],Potency [5]
Clc1cc(Cl)cc(Cl)c1,inactive,inactive,inactive,inactive,2.15%,inactive,inactive,-5.36%,-3.91%,inactive,inactive,–,–,–,–
CCOC(=O)OCC,–,–,inactive,inactive,0.303%,inactive,inactive,2.96%,1.3%,inactive,inactive,3.76%,-3.24%,–,–
O=Nc1ccc(NO)cc1,–,–,–,–,6.63%,inactive,–,2.71%,-9.92%,inactive,inactive,-1.48%,-3.74%,–,–
O=[N+]([O-])c1ccc2nc[nH]c2c1,–,–,–,inactive,–,inactive,inactive,-5.47%,3.84%,inactive,inactive,–,-0.905%,inactive,–
O=C(O)c1ccc(CO)o1,inactive,inactive,inactive,–,-0.734%,inactive,inactive,-10.4%,–,inactive,inactive,15%,–,inactive,–
Nc1cccc2c(=O)[nH][nH]c(=O)c12,inactive,inactive,–,–,–,inactive,inactive,4.98%,–,inactive,–,0.513%,–,inactive,–
C[C@@H]1CC2(OC3C[C@@]4(C)C5=CC[C@H]6C(C)(C)C(O[C@@H]7OC[C@@H](O)[C@H](O)[C@H]7O)CC[C@@]67C[C@@]57CC[C@]4(C)C31)OC(O)C1(C)OC21 (stereo not given in full),inactive,inactive,inactive,inactive,–,inactive,–,–,–,inactive,inactive,8.86%,–,21.1 µM (active),–
C1CCOC1,–,–,inactive,–,0.0348%,inactive,inactive,5.55%,-1.37%,inactive,inactive,-1.78%,2.84%,–,–
CC=O,–,–,–,inactive,1.11%,inactive,inactive,5.19%,-3.08%,inactive,inactive,-2.4%,-4.58%,inactive,–
O=c1[nH][nH]c(=O)c2cc([N+](=O)[O-])ccc12,–,–,–,–,1.03%,inactive,inactive,5.62%,–,inactive,inactive,-4.9%,-1.39%,inactive,–
Clc1ccc(Cl)c(Cl)c1Cl,–,–,inactive,–,0.208% and -1.37%,inactive,inactive,13.5% and -3.85%,–,inactive,inactive,-7.17% and 0.0854%,-5.98% and -1.32%,inactive,–
CC(=C/C=C/C(C)=C/C=C/C=C(C)/C=C/C=C(C)/C=C/C(=O)O)/C=C/C(=O)O,–,–,inactive,–,2.66%,inactive,inactive,-9.67%,-2.36%,inactive,inactive,–,9.17%,inactive,–
C=CCCCC,–,–,inactive,–,0.475%,inactive,inactive,-4.9%,3.02%,inactive,inactive,-2.42%,0.496%,inactive,–
CC(=O)C1(C)CC2=C(CCCC2(C)C)CC1C (stereo not given),–,–,inactive,–,-1.01%,inactive,inactive,5.61%,-9.23%,inactive,inactive,-0.376%,2.11%,inactive,–
C/C(C=O)=C/c1ccccc1,–,–,–,–,-1.35%,inactive,inactive,-7.12%,–,inactive,inactive,-3.84%,2.25%,inactive,–
CCC(C)=O,–,–,inactive,inactive,-0.131%,inactive,inactive,–,4.69%,inactive,inactive,-7.5%,4.73%,inactive,–
COc1ccc(N)c(OC)c1,37.6 µM (active),–,–,–,–,inactive,inactive,4.1%,1.67%,inactive,–,4.7%,–,inactive,–
Nc1nc(-c2ccccc2)cs1,inactive,inactive,inactive,–,–,–,inactive,4.04%,0.545%,inactive,–,22.8%,–,–,35.5 µM (active)

Structure (SMILES),Potency [1],Potency [2],Potency [3],Potency [4],activation [5],outcome [6],Potency [7],max response [8],max response [9],Potency [10],outcome [11],max response [12],max response [13],Potency [14],Potency [5]
Cc1ccc2nc(-c3ccc(N)cc3)sc2c1S(=O)(=O)O,–,–,8.41 µM (active),–,–,–,inactive,-24.5%,-7.88%,inactive,–,2.42%,–,–,39.8 µM (active)
CCOc1cc(OCC)c(C(C)=O)cc1OCC,inactive,inactive,inactive,inactive,3.71%,inactive,inactive,3.21%,0.327%,inactive,–,0.501%,–,inactive,–
CCC(C)O (stereo not given),inactive,inactive,inactive,inactive,–,inactive,inactive,-9.02%,5.18%,inactive,–,0.282%,–,inactive,–
Oc1cccc(Nc2ccccc2)c1,–,–,–,–,4.89%,inactive,inactive,-2.76%,2.73%,inactive,inactive,–,5.07%,inactive,–
CC(N)CN (stereo not given),–,–,inactive,inactive,-0.27%,inactive,inactive,0.44%,-8.09%,inactive,inactive,-3.51%,5.77%,–,–
Cc1cscn1,–,–,inactive,–,1.08%,inactive,inactive,0.707%,-3.62%,inactive,inactive,-1.32%,0.103%,–,–
OCCO,inactive,inactive,inactive,–,0.215%,inactive,inactive,-3.22%,-10.8%,inactive,–,-4.04%,–,–,–
O=C(O)CN(CC(=O)O)CC(=O)O,–,–,inactive,–,–,inactive,inactive,-26.1% and -5.78% and 9.03%,8.87% and -10.3% and 10.6%,inactive,inactive,0.802% and -1.95% and -0.798%,–,inactive,–
CC#N,inactive,inactive,–,inactive,0.208%,inactive,inactive,-0.353%,-9.36%,inactive,inactive,-2.21%,–,–,–
CCC(=O)/C=C/C1C(C)=CCCC1(C)C (stereo not given),inactive,inactive,inactive,inactive,-0.103%,inactive,inactive,0.358%,0.395%,inactive,–,0.561%,–,inactive,–
C=C(C)C1CC=C(C)C(OC(C)=O)C1 (stereo not given),inactive,inactive,–,inactive,0.261%,inactive,inactive,1.71%,1.89%,inactive,inactive,-3.58%,–,inactive,–
Nc1cccc(O)c1,–,–,inactive,–,2.45%,inactive,inactive,-0.321%,2.15%,inactive,inactive,0.244%,-3.29%,inactive,–
CC1=C(/C=C/C(C)=C/C=C/C(C)=C\C=O)C(C)(C)CCC1,inactive,inactive,inactive,0.422 µM (active),–,–,26.6 µM (active),–,-22%,44.7 µM (active),–,–,–,–,–
CC(C)(C)c1ccc(OCC2CO2)cc1 (stereo not given),inactive,inactive,inactive,–,8.83%,inactive,inactive,4.81%,3.48%,inactive,–,-5.01%,–,inactive,–
C=CCOC(=O)CCCCCCCC,–,–,inactive,inactive,-2.14%,inactive,inactive,3.3%,-7.54%,inactive,inactive,-0.94%,-5.54%,inactive,–
COC(=O)CCCC(=O)OC,–,–,inactive,–,–,inactive,inactive,4.37%,-4.02%,inactive,inactive,-1.53%,1.21%,inactive,–
Nc1ccc(Cl)cc1[N+](=O)[O-],–,–,inactive,–,1.69%,inactive,–,0.225%,-4.72%,inactive,inactive,-2.8%,1.08%,–,–
